# Where “and” joins values, the source holds several entries; their conditions need not be identical. Equal values may be shown once. Results filed as inconclusive are left out. Entries that show only a call come without a potency. Some structures have more than one record in an assay (separate samples or runs), and their calls can disagree. Calls of active or inactive are those of the source. Calls come from the whole dose curve; as a rule, active = well fitted inhibition curve with a large enough effect; inconclusive = small, poorly fitted or top-dose-only effect; inactive = flat fitted curve, though single readings scatter.
# Tests used:
# [1] = tested on: HEK293; test: Cytotoxic Profiling of Annotated Libraries Using Quantitative High-Throughput Screening (AID 1296008); conditions: Five cell lines viability, CellTiter-Glo ATP luminescence, 48-72 h; max response: stronger effect = lower value
# How it was run: (§1)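 Cells exposed to compounds for 48 or 72 hr at 37 degrees Celsius. Viability read as ATP-coupled luminescence with CellTiter-Glo after 10 min at room temperature.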
# [2] = tested on: HaCat; test: as above; conditions: Five cell lines viability, CellTiter-Glo ATP luminescence, 48-72 h; max response: stronger effect = lower value
# How it was run: as §1
# [3] = tested on: KB-3-1; test: as above; conditions: Five cell lines viability, CellTiter-Glo ATP luminescence, 48-72 h; max response: stronger effect = lower value
# How it was run: as §1
# [4] = tested on: NIH3T3; test: as above; conditions: Five cell lines viability, CellTiter-Glo ATP luminescence, 48-72 h; max response: stronger effect = lower value
# How it was run: as §1
# [5] = tested on: HACAT; test: qHTS assay to identify novel small-molecules to repurpose for Merkel cell carcinoma treatment (AID 1296009); conditions: MCC and control cell lines, CellTiter-Glo viability, 72 h; series mostly up to 44.8 µM
# How it was run: (§2)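 CellTiter-Glo luminescence after 72 hr compound exposure at 37 degree celsius gave cell viability. Libraries NPC and MIPE were run as 8- and 11-point dose responses; RLUs normalized to DMSO (negative) and no-cell (cytotoxicity) controls.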
# [6] = tested on: HEK293T; test: as above; conditions: MCC and control cell lines, CellTiter-Glo viability, 72 h; at 44.8 µM (top of the series) unless noted
# How it was run: as §2
# [7] = tested on: MCC-13; test: as above; conditions: MCC and control cell lines, CellTiter-Glo viability, 72 h; series mostly up to 46 µM
# How it was run: as §2
# [8] = tested on: MKL-1; test: as above; conditions: MCC and control cell lines, CellTiter-Glo viability, 72 h; series mostly up to 46 µM
# How it was run: as §2
# [9] = tested on: MKL-2; test: as above; conditions: MCC and control cell lines, CellTiter-Glo viability, 72 h; series mostly up to 46 µM
# How it was run: as §2
# [10] = tested on: MCC-26; test: as above; conditions: MCC and control cell lines, CellTiter-Glo viability, 72 h; series mostly up to 46 µM
# How it was run: as §2
# Note: nearly all actives have a fitted effect of over 60% in size.
# Potency is the fitted concentration of half-maximal effect.
Structure (SMILES),max response [1],outcome [1],max response [2],outcome [2],max response [3],max response [4],outcome [5],outcome [6],Potency [7],Potency [8],Potency [9],outcome [4],outcome [3],Potency [10],Potency [1],Potency [3],Potency [4]
CCc1cccc2c3c([nH]c12)C(CC)(CC(=O)O)OCC3 (centres undefined),1.01% (inactive),inactive,2.9% (inactive),inactive,-15.8% (inactive) and -6.31% (inactive),3.41% (inactive) and -0.401% (inactive),inactive,inactive,inactive,inactive,inactive,,,,,,
NC(=O)OCC(COC(N)=O)c1ccccc1,-9.25% (inactive),inactive,,inactive,,-0.687% (inactive),inactive,inactive,inactive,inactive,inactive,inactive,,,,,
Cn1ccc2cc3c(cc21)CCN3C(=O)Nc1cccnc1,-20.9% (inactive),inactive,-2.9% (inactive),,,0.531% (inactive),,inactive,inactive,inactive,inactive,inactive,,,,,
Clc1ccc2nsnc2c1NC1=NCCN1,-8.03% (inactive),inactive,2.64% (inactive),inactive,-0.508% (inactive) and 0.187% (inactive),1.46% (inactive),inactive,inactive,inactive,inactive,inactive,inactive,,,,,
NCCc1cnc[nH]1,4.08% (inactive),inactive,-11% (inactive) and 1.72% (inactive),,-8.33% (inactive),-6.9% (inactive),,inactive,inactive,inactive,inactive,inactive,inactive,inactive,,,
NC(=O)NO,4.27% (inactive),,-18.6% (inactive),,2.92% (inactive),2.15% (inactive),,,inactive and 2.96 µM (active),inactive,inactive and 372 nM (active),,,,0.0526 µM (active),6.62 µM (active),18.7 µM (active)
CCOC(=O)C(C)(C)Oc1ccc(Cl)cc1,4.89% (inactive),inactive,,inactive,9.24% (inactive) and 4.33% (inactive),,inactive,inactive,inactive,inactive,inactive,inactive,,inactive,,,
Nc1nc2c(ncn2COC(CO)CO)c(=O)[nH]1,-8.08% (inactive),,-15.7% (inactive),,,-3.13% (inactive),,,inactive and 20.9 µM (active),inactive,inactive and 7.43 µM (active),,,inactive,0.132 µM (active),,
CN(C)C(=N)N=C(N)N,2.32% (inactive),inactive,,inactive,-1.82% (inactive) and 7.62% (inactive),-1.85% (inactive) and 1.26% (inactive),inactive,inactive,inactive,inactive,inactive,,,inactive,,,
NC12CC3CC(CC(C3)C1)C2,1.92% (inactive),inactive,3.56% (inactive),inactive,5.54% (inactive) and 19.1% (inactive),1.39% (inactive),inactive,inactive,inactive,inactive,inactive,inactive,,inactive,,,
Cc1ccc(-c2cc(C(F)(F)F)nn2-c2ccc(S(N)(=O)=O)cc2)cc1,-17.2% (inactive),,4.57% (inactive) and -3.85% (inactive),inactive,-4.37% (inactive) and -12.4% (inactive),4.24% (inactive),inactive,,inactive,inactive,inactive,,inactive,,,,
CC(C)(C)C(=O)Oc1ccc(S(=O)(=O)Nc2ccccc2C(=O)NCC(=O)O)cc1,-6.47% (inactive),inactive,-9.37% (inactive),inactive,-8.85% (inactive),-7.41% (inactive) and -3.91% (inactive),inactive,inactive,inactive,inactive,inactive,,inactive,inactive,,,
CC(C)Cc1ccc(C(C)C(=O)O)cc1 (centres undefined),1.58% (inactive) and -3.42% (inactive),,-14.1% (inactive),inactive,1.49% (inactive) and -2.93% (inactive),2.78% (inactive),inactive,,inactive,inactive,inactive,inactive,,inactive,,,
O=C1N(c2ccccc2)c2ccccc2C1(Cc1ccncc1)Cc1ccncc1,2.06% (inactive),inactive,2.97% (inactive),inactive,0.123% (inactive),-1.99% (inactive) and -3.96% (inactive),inactive,inactive,inactive,inactive,inactive,,inactive,inactive,,,

# From PubChem BioAssay (NCATS)
